Giardia kill = kills Giardia lamblia; Giardia lamblia trophozoite viability; activity change, % at 7.66 µM, hits read low; 340,000 tested, 0.15% active; in the data active = activity change below about -80%; inconclusive = between about -30% and that limit;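 note: parasites exposed to compound for two days anaerobically before the ATP read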
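Giardia lamblia trophozoites (100 cells/well) were incubated with compounds for 48 h at 37 deg C under anaerobic conditions. Viability was read as ATP content by one-step luminescence after 15-30 min at room temperature.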
DT40 TDP1 no CPT = qHTS for Inhibitors of human tyrosyl-DNA phosphodiesterase 1 (TDP1): qHTS in cells in absence of CPT; DT40 Tdp1-/- hTDP1 cells, no CPT, ATP luminescence, 48 h; 420,000 tested, 15% active; Potency, µM (top dose mostly 46.2 µM), hits mostly inhibitors; note: nearly all actives have a fitted effect of over 55% in size
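Growth of hTDP1-complemented DT40 Tdp1-knockout cells is measured by ATP luminescence after at least 48 hr compound exposure at 37 °C, with DMSO substituting for the 20 nM CPT used in the parallel screen.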
TDP1 inh = inhibitors of human tyrosyl-DNA phosphodiesterase TDP1; recombinant TDP1, AlphaScreen DNA substrate cleavage; Potency, µM (titrated, usually from 130 µM), most hits filed as inhibitors; 350,000 tested, 0.28% active; AID 485290; note: nearly all actives have a fitted effect of over 40% in size
Target sequence (Q9NUW8 whole entry, looked up): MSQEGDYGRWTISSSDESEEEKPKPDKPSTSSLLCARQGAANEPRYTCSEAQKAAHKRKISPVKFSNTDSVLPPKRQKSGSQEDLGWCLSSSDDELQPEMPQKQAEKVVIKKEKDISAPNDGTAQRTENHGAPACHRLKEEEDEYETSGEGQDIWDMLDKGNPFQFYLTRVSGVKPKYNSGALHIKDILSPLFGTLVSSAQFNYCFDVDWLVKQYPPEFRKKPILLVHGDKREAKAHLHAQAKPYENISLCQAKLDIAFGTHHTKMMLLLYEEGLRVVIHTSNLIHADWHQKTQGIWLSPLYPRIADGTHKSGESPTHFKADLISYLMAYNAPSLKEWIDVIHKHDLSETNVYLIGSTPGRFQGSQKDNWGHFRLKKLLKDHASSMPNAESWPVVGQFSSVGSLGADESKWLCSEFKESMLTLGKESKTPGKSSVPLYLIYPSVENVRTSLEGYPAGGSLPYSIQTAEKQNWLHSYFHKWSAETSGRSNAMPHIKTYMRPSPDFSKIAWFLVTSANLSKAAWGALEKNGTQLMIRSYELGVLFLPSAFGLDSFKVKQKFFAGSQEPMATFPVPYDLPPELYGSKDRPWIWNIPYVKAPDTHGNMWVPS
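Here, a 5' biotin and 3' phosphotyrosine-FITC DNA oligonucleotide reports Tdp1 activity: intact substrate bridges AlphaScreen beads, while cleavage leaves a 3' phosphate and drops signal. All incubations at room temperature.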
ELG1 DNA repair = ELG1-dependent DNA repair inhibition | Potency, µM (highest dose often 46.1 µM), most hits filed as inhibitors | AID 504467 | 330,000 tested, 2.3% active | HEK293T ELG1-luciferase reporter, luminescence, 16 h; DNA damage induced by 5-fluorouridine; note: nearly all actives have a fitted effect of over 55% in size
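DMSO vehicle served as the neutral condition. Each well held 2,000 cells given 5-fluorouridine plus compound; after 16 hr at 37 °C/5% CO2, ONE-Glo was added and luciferase measured 30 min later.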
IL1B secr inh = blocks inflammasome-driven IL-1 beta release; THP-1 LPS/ATP IL-1B secretion, AlphaLISA, 16 h; hits give low values; 360,000 tested, 4.7% active; activity change, % at 57.5 µM; AID 743279; in the data active = activity change below about -50%; inconclusive = mostly about -30% to -49%
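THP-1 cells pretreated 1 hr with compounds (up to 57.5 uM final), then stimulated with LPS (250 ng/mL final) plus ATP (1.25 mM final); secreted IL-1B measured by AlphaLISA after 16 hr, decreased signal indicating inhibition.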
DT40 TDP1 CPT = DT40-hTDP1 cell growth loss with CPT | chicken DT40 Tdp1-/-;hTDP1 cells + 20 nM CPT, ATP luminescence, 48 h | Potency, µM (doses to about 46.2 µM), actives largely listed as inhibitors | 420,000 tested, 12% active; note: nearly all actives have a fitted effect of over 55% in size
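Chicken DT40 Tdp1-/- cells complemented with human TDP1, 400 cells/well, exposed to compounds plus 20 nM camptothecin for at least 48 h at 37 C; viability read as ATP content by CellTiter-Glo luminescence.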
Numbers stand for hits; n = inactive; u = inconclusive; x = no result given; [ ] = another dose, or the depositor's remark. An excerpt weighted towards active compounds, which were near 19% of everything screened. Unless noted, calls come from the whole dose curve; as a rule, active = well fitted curve in the direction sought with a large enough effect; inconclusive = small, poorly fitted or top-dose-only effect, or another doubt; inactive = no such curve, though single readings can be large; an effect the other way counts as inactive or inconclusive.

SMILES	Giardia kill	DT40 TDP1 no CPT	TDP1 inh	ELG1 DNA repair	IL1B secr inh	DT40 TDP1 CPT
CCO[C@H]1OC(C(=O)N2CCCCCCC2)=C[C@@H](c2ccccc2)[C@@H]1CCCO	n	u	n	n	n	u
COc1cc(C(=O)Nc2ccccc2OCc2cc(=O)n3cc(C)sc3n2)cc(OC)c1OC	x	n	n	x	x	u
COc1cc2c(cc1OC)CN(Cc1cc(=O)oc3cc(C)c(Cl)cc13)CC2	n	u	n	n	n	n
CN(C)c1ccc(C(=O)Nc2cccc(-c3nc4cccnc4s3)c2)cc1	x	10µM	n	x	x	5.8µM
O=C(O)CCC(=O)OCCN(Cc1ccc(Oc2ccc([N+](=O)[O-])cc2)cc1)C(=O)C(Cl)Cl	n	u	x	x	n	18µM
CCc1ccc(-c2cc(C)no2)cc1S(=O)(=O)N1CCN(c2ccc(F)cc2)CC1	n	u	n	u	n	u
COc1ccc(-c2cc(C(F)(F)F)nc(-n3ccnc3C)n2)cc1	n	21µM	n	26µM	n	u
CC(=O)c1ccc(N(CC(=O)NC2CCS(=O)(=O)C2)S(=O)(=O)c2ccc(Cl)cc2)cc1 (stereo not given)	n	n	n	n	n	n
Clc1ccc(C2=NNC(=NCc3ccccc3)SC2)cc1	n	u	n	u	n	u
COc1ccc(C(=O)NNC(=S)NC(=O)c2ccc(F)cc2)cc1Br	n	u	x	x	n	u
CCOc1ccc(C(C(=O)NCC2CCCO2)N(Cc2cccc(OC)c2)C(=O)c2snc(C(N)=O)c2N)cc1 (stereo not given)	n	u	n	u	n	n
COc1ccc(/C=C(\C#N)c2nc(-c3cc4ccccc4oc3=O)cs2)cc1OC	x	n	n[12.3 µM]	x	x	n
CN(CC(=O)Nc1c(Cl)cccc1Cl)CC(=O)N1CCc2ccccc21	x	u	x	x	n	u
COc1ccccc1-c1cc(C(=O)Nc2cccnc2)no1	n	0.461µM	x	u	n	0.461µM
CN(CCc1ccccc1)C(c1cc2ccccc2o1)c1nnnn1C(C)(C)C (stereo not given)	x	u	x	x	n	u
Cc1cccc(N2CCN(C(C(=O)NCc3ccccc3)c3ccc(F)cc3)CC2)c1C (stereo not given)	x	21µM	x	x	n	23µM
O=Cc1ccnc(-c2ccc(OC(=O)c3ccco3)cc2)n1	n	5.8µM	n	n	-86	5.2µM
CCn1cc(C(=O)NCCc2ccccc2)c(=O)c2cc(S(=O)(=O)N3CCCC3)ccc21	n	18µM	n	u	n	u
Cc1c2cnn(-c3ccccc3)c(=O)c2c(C)n1CCCC(=O)NCCN1CCN(C)CC1	n	n	n	n	n	n
O=[N+]([O-])c1cccc(S(=O)(=O)c2cccc([N+](=O)[O-])c2)c1	u	n	n	n	n	n
COc1ccc(C(=O)Nc2ccccc2[N+](=O)[O-])cc1S(=O)(=O)N1CCOCC1	n	u	n	u	-62	n
COc1ccc(NS(=O)(=O)c2ccc(C)c(C(=O)N3CCN(Cc4cc(OC)ccc4OC)CC3)c2)cc1	n	23µM	x	x	n	21µM
CCCCCc1nn2cc(-c3ccccc3)nc2s1	x	u	n	x	x	u
COc1ccc(OC)c(NC(=O)c2cc3c(s2)-c2ccccc2SC3)c1	x	u	n	x	x	u
Cc1ccccc1OCC(=O)N/N=C/c1cccc(Oc2ccc([N+](=O)[O-])cc2[N+](=O)[O-])c1	n	21µM	n	u	-96	15µM
SMILES	Giardia kill	DT40 TDP1 no CPT	TDP1 inh	ELG1 DNA repair	IL1B secr inh	DT40 TDP1 CPT
Cc1ncc([N+](=O)[O-])n1CCOC(=O)c1cc(Cl)cc(Cl)c1N	-86	u	n	n	n	n
COc1ccc(C(C#N)=Cc2ccccc2OC)cc1	x	5.2µM	x	x	n	6.5µM
CCOC(=O)N1CCN(Cc2ccc3c(c2)CN(C(=O)c2cc(-c4ccccc4)no2)CCO3)CC1	x	23.1µM	x	x	x	u
Cc1ccc(C(C)C)c(OCCNC(=S)Nc2cccc3ccccc23)c1	n	12.6µM	n	n	n	14.1µM
CCOC(=O)N1CCN(S(=O)(=O)c2c(C)cc(C)cc2C)CC1	n	u	n	n	n	n
O=C(Nc1ccccc1-c1ccccc1)C12CC3CC(CC(C3)C1)C2	n	15µM	n	u	n	u
O=[N+]([O-])c1ccc(Cl)c(/C=N/NC(=S)Nc2ccccc2)c1	n	10µM	n	u	n	11.2µM
CN(C)c1ccc(/C=C2/NC(=O)NC2=O)cc1	u	u	n	u	n	n
O=C(O)c1cc(/C=C/C(=O)c2cc(F)ccc2O)c2c(c1)COCO2	n	u	x	u	n	n
COc1ccccc1NC(=S)NC(=O)c1c(-c2ccccc2Cl)noc1C	n	n	n	n	n	n
Cc1oc(-c2ccccc2Cl)nc1CS(=O)(=O)CC(=O)NCc1ccc(F)cc1	x	18.4µM	n	x	x	u
COc1ccc(NC(=O)/C(Cl)=C(/Cl)S(=O)Cc2ccc(Cl)cc2)cn1 (stereo not given)	n	0.259µM	n	u	-102.3	0.13µM
C[C@@]12CCC(=O)C=C1C=CC1C2CC[C@]2(C)C1CC[C@@]21CCC(=O)O1 (stereo not given in full)	x	x	n	x	x	x
CCOc1cccc(C(=O)NC2CCCCC2)c1	n	n	n	u	n	n
Cc1cc(-c2ccnc(-n3ncc(C(=O)NCC(C)(C)N4CCOCC4)c3C)n2)c(C)s1	x	n	x	x	x	n[9.04 µM]
CCOC(=O)c1ccc(N2C(=O)c3n[nH]c(C)c3C2c2ccccn2)cc1 (stereo not given)	n	n	n	n	n	n
CCc1c(C)c(C#N)c2nc3ccccc3n2c1Nc1c(C)n(C)n(-c2ccccc2)c1=O	n	n	n	n	n	u
Cc1ncc2c(c1CNC(=O)/C=C/c1cccs1)CCN(C(=O)c1cc(C(C)C)on1)C2	x	n	x	x	x	n[9.04 µM]
Cc1cc(Br)cn2c(Cc3cccc(Cl)c3)c(-c3cccc(Cl)c3)nc12	x	26µM	x	x	n	u
O=C(c1ccc2c(c1)N(Cc1ccc(F)cc1)C(=O)c1ccccc1S2(=O)=O)N1CCC(Cc2ccccc2)CC1	x	5.2µM	n	x	x	5.8µM
Cc1ccc(S(=O)(=O)c2cn(CC(=O)Nc3ccc4c(c3)OCO4)c3ccc(C)cc3c2=O)cc1	x	n	n	x	x	n
COc1ccc(NC(=O)c2cc(-c3ccccc3Cl)on2)cc1	n	u	x	u	n	n
COc1ccc(NC(=O)CN(C)C(=O)c2ccc3c(c2)CC(c2ccccc2)OC3=O)cc1 (stereo not given)	x	16µM	x	x	n	26µM
CC(C)[C@H](NC(=O)OC(C)(C)C)c1cc(C(=O)NCCc2c[nH]c3ccccc23)c(N)s1	x	21µM	x	x	n	16µM
COc1ccc(Cc2c(C3CCCCC3)nc3c4ccccc4ccn23)c(C)c1	x	u	x	x	n	u
CCCC1CCC(c2ccc(/C(N)=N/O)cc2)CC1 (stereo not given)	n	15µM	n	n	u	u

Assay outcomes: PubChem, National Center for Advancing Translational Sciences (NCATS)
